The whole screen tested about 2,400 compounds, of which about 220 (9.2%) were called active. For the sample, actives were picked, then their nearest neighbours and some compounds at random. Values without a mark were called inactive.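 Rule for the calls: active = signal change above the mean of dofetilide-free buffer controls plus 3 SD, so a positive margin; inactive = the rest.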

A short description of the test: nonspecific flux effects in parental CHO-K1, confirmation, counter-screen for hERG block protection project, cell-based, CHO-K1 parental line, FluxOR thallium flux (AID 1839).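 Note: compounds applied alone with no dofetilide to cells lacking hERG.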 The note with it: CHO-K1 parental cells, FluxOR thallium flux fluorescence; at 10 µM. A general note: A counterscreen serves to expose hits that act by an unwanted route or on another target.
Regarding `COc1cccc(OC)c1C(=O)NC(=S)N1CCN(c2ccc(C(F)(F)F)cc2[N+](=O)[O-])CC1`, the signal change vs control minus 3*SD hit threshold (margin above threshold, higher = more increase) is -46.3%.

Turning to `Cc1ccc(S(=O)(=O)NC(=S)NC2CCCCC2)cc1`, the signal change vs control minus 3*SD hit threshold (margin above threshold, higher = more increase) is -13%. With `CC(C)=CCCC1=CCC2C(=O)NNC(=O)C2C1` (stereo not given), the signal change vs control minus 3*SD hit threshold (margin above threshold, higher = more increase) was -33.3%.

On to `CCOC(=O)c1c(NC(=S)NC)sc2c1CCCC2`, for which the signal change vs control minus 3*SD hit threshold (margin above threshold, higher = more increase) is -11%.

Turning to `COc1cc(OC)cc(C(=O)NNC(=O)C(=O)Nc2cc(OC)c(Cl)cc2OC)c1`, the signal change vs control minus 3*SD hit threshold (margin above threshold, higher = more increase) is 23.8% (active). In the case of `O=C(NC(=S)Nc1nc2ccccc2s1)c1cccs1`, the signal change vs control minus 3*SD hit threshold (margin above threshold, higher = more increase) was -8.5%. The figure for `Cc1ccc(C(=O)NNc2cc(N3CCCC3)nc(N3CCCC3)n2)cc1` is -21.8%; for `CC(=O)c1ccc2c(c1)OCCOCCOCCO2` it is -35.7%; for `O=C(NC(=S)N(CC1CCC1)CC1CCCO1)c1cccc([N+](=O)[O-])c1` (stereo not given) it is -12.6%. The figure for `COC(=O)c1ccc(-n2c(C)nc(=O)c(-c3ccccc3)c2C)cc1` is -20.1%. The figure for `COC(=O)C(C)Sc1nnc(Cc2cc(=O)[nH]c(=O)[nH]2)n1-c1cccc(OC)c1` (stereo not given) is -26%; for `O=C(NC(=S)N(CCCCO)C1CCCCC1)c1sc2ccccc2c1Cl` it is -27.6%; for `CC(C)(C)NC(=O)C(=O)NNC(=O)COc1ccccc1` it is -32.8%. As for `Oc1c(Br)cc(Cl)cc1C=Nc1ccccc1Br`, the signal change vs control minus 3*SD hit threshold (margin above threshold, higher = more increase) is -1.8%. The figure for `CC(C)C1Cc2c(sc3[nH]c(=S)n(Cc4ccccc4)c(=O)c23)CO1` (stereo not given) is -10.8%; for `CC(=O)Nc1ccc(NC(=O)CSc2ncc(C(=O)Nc3ccc(Cl)cc3)c(=O)n2C)cc1` it is -22.1%; for `CCOC(=O)c1c(C)[nH]c(C)c1S(=O)(=O)N1CCCCC1` it is -27.3%. The figure for `O=C(NC(=S)NNC(=O)c1cccs1)c1ccc(Br)o1` is -45.9%. The figure for `CCN(CC)C(=S)NC(=O)c1ccc(Cl)cc1Cl` is 3.8% (active); for `CSc1nc2c(c(=O)[nH]1)C(c1ccc(Cl)cc1)CC(=O)N2` (stereo not given) it is -31.6%; for `COc1ccc(-n2c(SCc3ccccn3)nc3c(c2=O)SCC3)cc1OC` it is -16.3%. For `CCC1(c2ccc(Cl)cc2)NC(=S)N(c2ccc(C)c(C)c2)N1` (stereo not given), the signal change vs control minus 3*SD hit threshold (margin above threshold, higher = more increase) is 40.7% (active).

As to `COc1ccc(Cc2c(O)nc(SCC(C)C)[nH]c2=O)cc1`, the signal change vs control minus 3*SD hit threshold (margin above threshold, higher = more increase) was -32.4%. The figure for `CC(C)NC(=S)N/N=C/c1ccc(C(C)(C)C)cc1` is -20.4%; for `COc1ccc(NC(=O)c2cn(-c3ccccc3)nc2-c2ccncc2)cc1` it is -28.9%; for `CC1=CCC[C@@H]2[C@@](C)(CC/C(C)=C/C(=O)O)[C@H](C)CC[C@@]12C` it is 7.9% (active). In the case of `CCOC(=O)c1c(NS(C)(=O)=O)sc2c1CCC(C)C2` (stereo not given), the signal change vs control minus 3*SD hit threshold (margin above threshold, higher = more increase) was -5.6%. The figure for `O=c1c2cc(Br)ccc2nc(-c2ccc(Cl)cc2)n1O` is 48.2% (active). The figure for `O=C(NC(=S)Nc1nc(-c2ccccc2)cs1)c1ccco1` is -21.2%; for `Cc1ccc(-c2csc3nc[nH]c(=S)c23)cc1C` it is -21.7%; for `O=C(CCc1ccccc1Cl)Nc1ccc(S(=O)(=O)N2CCOCC2)cc1` it is -31.3%.

In the case of `CSc1nc2sc3c(c2c(=S)[nH]1)CC(C)(C)OC3`, the signal change vs control minus 3*SD hit threshold (margin above threshold, higher = more increase) was 31.8% (active). The figure for `COc1cc(/C=C/C(=O)N[C@@H](Cc2c[nH]c3ccccc23)C(=O)O)ccc1O` is -19.7%; for `Cc1ccccc1NC1=NC(=S)N(c2ccccc2)C12CCCCC2` it is -2.6%; for `C=CCN(CC=C)C(=S)NC(=O)/C=C/c1ccc(OC)cc1` it is -19.8%. The figure for `CCOC(=O)c1c(NS(=O)(=O)c2ccc(Br)cc2)sc2c1CCC2` is 32.6% (active); for `O=C(NC(=S)Nc1ccccc1N1CCCC1)c1ccco1` it is -20.8%; for `CCOc1ccc(N)c(SSc2cc(OCC)ccc2N)c1` it is -32.6%. The figure for `CC(NC(=O)C1CCN(S(=O)(=O)c2cccc3cccnc23)CC1)c1ccccc1` (stereo not given) is -31.3%.

As for `CCc1ccc2c(c1)c(N=NC1=NC(=O)CS1)c(O)n2CC`, the signal change vs control minus 3*SD hit threshold (margin above threshold, higher = more increase) was 1% (active). The figure for `COc1cc(C(=O)Nc2ccc(O)cc2C(=O)O)ccc1OC(C)=O` is -19.9%; for `CCOC(=O)c1sc(NC(=S)NC(=O)c2cccc(OC)c2)nc1C` it is -15.5%. `CC1(C)CC(NC(=O)c2ccc(Cl)cc2Cl)CC(C)(C)N1`: the signal change vs control minus 3*SD hit threshold (margin above threshold, higher = more increase) is -35.9%. The figure for `COc1cccc2sc(Nc3nnc(-c4ccccc4Cl)o3)nc12` is -16%. The figure for `CSc1nsc(SCC(=O)Nc2ccccc2C(=O)O)n1` is -22.4%; for `S=c1[nH]c2cc(Cl)ccc2s1` it is 38.9% (active); for `C[n+]1ccccc1COc1ccc(C(C)(C)C)cc1` it is -20.4%. The figure for `Cc1ccc(C(C)NC(=S)NC2CCCCC2)cc1C` (stereo not given) is 1% (active); for `CC(=O)c1n[nH]nc1NC(=O)c1ccccc1` it is -17.2%; for `S=c1[nH]nc(-c2cccs2)n1/N=C/c1c(Cl)cccc1Cl` it is -17.3%. As for `CCOc1ccc2nc(/N=C/c3nc(-c4ccc(Br)cc4)oc3O)sc2c1`, the signal change vs control minus 3*SD hit threshold (margin above threshold, higher = more increase) is -17.1%. Regarding `CCOc1ccc(C(=O)N(CN2CCCC2=O)c2ccc(C)cc2)cc1`, the signal change vs control minus 3*SD hit threshold (margin above threshold, higher = more increase) was 7.5% (active). The figure for `COc1ccccc1C(=O)Nc1ccc(C(=O)N2CCCC2)cc1` is -13%; for `COC(=O)c1ccc(C(=O)NC(=S)Nc2nc3c(s2)CCCC3)cc1` it is 2% (active). The figure for `CCOC(=O)c1sc(NC(=S)NC(=O)c2ccccc2)nc1C` is -3.4%; for `CCc1ccc(C(=O)NNC(=O)c2ccc(=O)n(C)n2)cc1` it is -31%. The figure for `CCN(c1ccccc1)S(=O)(=O)c1ccc(NC(=S)NC(=O)c2ccc(Br)o2)cc1` is -20.8%.

As to `CSC(=S)N/N=C/c1ccc(Br)cc1`, the signal change vs control minus 3*SD hit threshold (margin above threshold, higher = more increase) was -17.6%. The figure for `Cc1[nH]n(-c2ccccc2)c(=O)c1N=Nc1ccc(C(N)=O)cc1` is -43.3%; for `COc1ccc(N(C(=O)c2ccco2)S(=O)(=O)c2cccs2)cc1` it is -26.1%.

(Values after PubChem BioAssay AID1839 (Johns Hopkins Ion Channel Center, 2009).)
